Experiment [1] is described as follows: NCI Yeast Anticancer Drug Screen. Data for the rad50 strain (AID 155).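 Also: 0% = growth of vehicle-only cultures of the same strain.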 The settings on record: S. cerevisiae rad50 strain growth inhibition, stronger effect = higher value. A digest of the protocol: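 Genetically altered yeast (DNA repair pathway); compound treatment; growth inhibition vs vehicle ctrl.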
Experiment [2] in a line: NCI Yeast Anticancer Drug Screen. Data for the mec2-1 strain (AID 157). The conditions noted are these: S. cerevisiae mec2-1 strain, stronger effect = higher value. A digest of the protocol: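 Compounds were applied to mec2-1 yeast cells. Their growth was then compared with that of vehicle-treated cultures to give growth inhibition.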
Experiment [3] is described as follows: NCI Yeast Anticancer Drug Screen. Data for the sgs1 mgt1 strain (AID 161).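 Also: 0% = growth of cultures given vehicle only.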 The conditions noted are these: S. cerevisiae sgs1 mgt1 strain, stronger effect = higher value. A digest of the protocol: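 Growth of a repair-deficient yeast mutant was monitored after compound treatment and expressed as inhibition relative to vehicle-treated cultures.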
Experiment [4] can be described thus: NCI Yeast Anticancer Drug Screen. Data for the cln2 rad14 strain (AID 165).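 Also: 0% = growth equal to vehicle treated cultures.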 The conditions noted are these: S. cerevisiae cln2 rad14 strain, stronger effect = higher value. A digest of the protocol: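 Strain: cln2 rad14 yeast, altered in cell cycle control and DNA damage repair. Read-out: growth inhibition vs vehicle.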
The nature of experiment [5]: NCI Yeast Anticancer Drug Screen. Data for the bub3 strain (AID 167). The conditions noted are these: S. cerevisiae bub3 mutant strain, stronger effect = higher value. In short, it runs like this:
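Yeast carrying a defined mutation is treated with each compound, and growth is compared with that of vehicle-exposed cells to give inhibition.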

The nature of experiment [6]: NCI Yeast Anticancer Drug Screen. Data for the mlh1 rad18 strain (AID 175). The settings on record: S. cerevisiae mlh1 rad18 strain growth inhibition, stronger effect = higher value. A digest of the protocol:
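A repair-deficient yeast strain is exposed to test compound, and growth is scored relative to vehicle-treated controls.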

Where [7] appears, read: at 5.0 µM (retest, dose inferred, filed as 0.5).
The mark [8] stands for this setting: at 50.0 µM (retest, dose inferred, filed as 5.0).

The panel holds about 79,000 compounds, 15% with a hit somewhere; the sample as a whole holds those more often. A number with no mark means an inactive call. The source made the active and inactive calls. Rule as the data show it: active = growth inhibition above about 70%; inactive = the rest.

Consider `O/N=C1\c2ccccc2-c2ccc(Cl)cc21`, for which the growth inhibition was 6% in experiment [1] (setting [7]); 35% in experiment [1] (setting [8]); 60.5% in experiment [1] (at 50.0 µM); -5% in experiment [2] (setting [7]); 34% in experiment [2] (setting [8]); 50.5% in experiment [2] (at 50.0 µM). Also, the growth inhibition is 3% in experiment [3] (setting [7]); 60% in experiment [3] (setting [8]); 87.4% (active) in experiment [3] (at 50.0 µM); -4% in experiment [4] (setting [7]); 27% in experiment [4] (setting [8]); 41.4% in experiment [4] (at 50.0 µM). The growth inhibition in experiment [5] (setting [7]) is -4%; in experiment [5] (setting [8]), 28%; in experiment [5] (at 50.0 µM), 74.3% (active); in experiment [6] (setting [7]), 8%; in experiment [6] (setting [8]), 36%; in experiment [6] (at 50.0 µM), 79% (active).
For `O=C1/C(=C/c2cccc([N+](=O)[O-])c2)CCCc2ccccc21`, the growth inhibition in experiment [1] (setting [7]) was 4%; in experiment [1] (setting [8]), 92% (active); in experiment [1] (at 50.0 µM), 73.5% (active); in experiment [2] (setting [7]), 7%; in experiment [2] (setting [8]), 94% (active); in experiment [2] (at 50.0 µM) it was 68.8%. For the same compound, the growth inhibition in experiment [3] (setting [7]) is 13%; in experiment [3] (setting [8]), 94% (active); in experiment [3] (at 50.0 µM), 83.2% (active); in experiment [4] (setting [7]), -5%; in experiment [4] (setting [8]), 91% (active); in experiment [4] (at 50.0 µM) it was 70.7% (active). In addition, the growth inhibition in experiment [5] (setting [7]) was 20%; in experiment [5] (setting [8]), 94% (active); in experiment [5] (at 50.0 µM), 84.8% (active); in experiment [6] (setting [7]) it was 9%; in experiment [6] (setting [8]), 93% (active); in experiment [6] (at 50.0 µM), 75.9% (active).
As for `Clc1ccc(CN2COc3c(cc(Cl)c4cccnc34)C2)cc1Cl`, the growth inhibition in experiment [1] (setting [7]) is 43%; in experiment [1] (setting [8]) it was 97% (active); in experiment [1] (at 50.0 µM), 95.4% (active); in experiment [2] (setting [7]), -12%; in experiment [2] (setting [8]) it was 97% (active); in experiment [2] (at 50.0 µM), 97.5% (active). For the same compound, the growth inhibition in experiment [3] (setting [7]) is 10%; in experiment [3] (setting [8]) it was 98% (active); in experiment [3] (at 50.0 µM) it was 70.6% (active); in experiment [4] (setting [7]), -11%; in experiment [4] (setting [8]) it was 97% (active); in experiment [4] (at 50.0 µM) it was 44.4%. In addition, the growth inhibition in experiment [5] (setting [7]) is 3%; in experiment [5] (setting [8]) it was 97% (active); in experiment [5] (at 50.0 µM) it was -4.9%; in experiment [6] (setting [7]), 13%; in experiment [6] (setting [8]), 96% (active); in experiment [6] (at 50.0 µM) it was 47.9%.
`CC1(C)CC(=O)C(/C=N/c2nc(-c3cccc([N+](=O)[O-])c3)cs2)=C(O)C1`: the growth inhibition is 17% in experiment [1] (setting [7]); 99% (active) in experiment [1] (setting [8]); 99% (active) in experiment [1] (at 50.0 µM); 15% in experiment [2] (setting [7]); 99% (active) in experiment [2] (setting [8]); 99% (active) in experiment [2] (at 50.0 µM). Further, the growth inhibition in experiment [3] (setting [7]) was 5%; in experiment [3] (setting [8]), 99% (active); in experiment [3] (at 50.0 µM), 99% (active); in experiment [4] (setting [7]) it was -7%; in experiment [4] (setting [8]) it was 99% (active); in experiment [4] (at 50.0 µM), 98.5% (active). For the same compound, the growth inhibition was 20% in experiment [5] (setting [7]); 99% (active) in experiment [5] (setting [8]); 99.1% (active) in experiment [5] (at 50.0 µM); 14% in experiment [6] (setting [7]); 99% (active) in experiment [6] (setting [8]); 99% (active) in experiment [6] (at 50.0 µM).
In the case of `COc1ccc(OC)c2c(=S)c3ccccc3[nH]c12`, the growth inhibition in experiment [1] (setting [7]) is -1%; in experiment [1] (setting [8]) it was 75% (active); in experiment [1] (at 50.0 µM) it was 85.3% (active); in experiment [2] (setting [7]), 0%; in experiment [2] (setting [8]) it was 44%; in experiment [2] (at 50.0 µM), 26.2%. Besides, the growth inhibition in experiment [3] (setting [7]) is -5%; in experiment [3] (setting [8]), 43%; in experiment [3] (at 50.0 µM), 60.6%; in experiment [4] (setting [7]), -5%; in experiment [4] (setting [8]), -5%; in experiment [4] (at 50.0 µM) it was 40.6%. Besides, the growth inhibition in experiment [5] (setting [7]) was -6%; in experiment [5] (setting [8]), 37%; in experiment [5] (at 50.0 µM), 60.2%; in experiment [6] (setting [7]), -5%; in experiment [6] (setting [8]), 65%; in experiment [6] (at 50.0 µM) it was 91.1% (active).
On to `O=C(CC(=O)c1ccccc1)CC(=O)c1ccccc1Br`, for which the growth inhibition in experiment [1] (setting [7]) was 1%; in experiment [1] (setting [8]), 94% (active); in experiment [1] (at 50.0 µM), 71.1% (active); in experiment [2] (setting [7]) it was -1%; in experiment [2] (setting [8]) it was 93% (active); in experiment [2] (at 50.0 µM) it was 93.5% (active). Besides, the growth inhibition in experiment [3] (setting [7]) is -17%; in experiment [3] (setting [8]), 93% (active); in experiment [3] (at 50.0 µM) it was 6.6%; in experiment [4] (setting [7]), -3%; in experiment [4] (setting [8]), 75% (active); in experiment [4] (at 50.0 µM), 85.5% (active). Besides, the growth inhibition in experiment [5] (setting [7]) is -1%; in experiment [5] (setting [8]) it was 96% (active); in experiment [5] (at 50.0 µM), 68.7%; in experiment [6] (setting [7]), 1%; in experiment [6] (setting [8]) it was 96% (active); in experiment [6] (at 50.0 µM), 96.5% (active).
For the compound `CN(C)C(=S)/N=c1\ss/c(=N\S(=O)(=O)c2ccccc2)n1-c1ccccc1`, the growth inhibition in experiment [1] (setting [7]) was 0%; in experiment [1] (setting [8]) it was 0%; in experiment [1] (at 50.0 µM), 37.6%; in experiment [2] (setting [7]), -5%; in experiment [2] (setting [8]), -13%; in experiment [2] (at 50.0 µM) it was 51.9%. The growth inhibition in experiment [3] (setting [7]) was -2%; in experiment [3] (setting [8]), 26%; in experiment [3] (at 50.0 µM), 64.9%; in experiment [4] (setting [7]), -10%; in experiment [4] (setting [8]) it was -21%; in experiment [4] (at 50.0 µM), 9.6%. The growth inhibition in experiment [5] (setting [7]) is -52%; in experiment [5] (setting [8]), -2%; in experiment [5] (at 50.0 µM) it was 29.1%; in experiment [6] (setting [7]), -1%; in experiment [6] (setting [8]), 15%; in experiment [6] (at 50.0 µM), 59.7%.
For the compound `CCCCC(O)CCCC`, the growth inhibition in experiment [1] (setting [7]) was 13%; in experiment [1] (setting [8]), 17%; in experiment [1] (at 50.0 µM), 4.55%; in experiment [2] (setting [7]), 14%; in experiment [2] (setting [8]), 18%; in experiment [2] (at 50.0 µM) it was 8.65%. Also, the growth inhibition is -5% in experiment [3] (setting [7]); 9% in experiment [3] (setting [8]); 15.8% in experiment [3] (at 50.0 µM); 3% in experiment [4] (setting [7]); 13% in experiment [4] (setting [8]); 22.2% in experiment [4] (at 50.0 µM). The growth inhibition was 43% in experiment [5] (setting [7]); 91% (active) in experiment [5] (setting [8]); 64.2% in experiment [5] (at 50.0 µM); 31% in experiment [6] (setting [7]); 25% in experiment [6] (setting [8]); -7.1% in experiment [6] (at 50.0 µM).
Consider `O=C1C(CN2CCCC2)C(O)=C(c2ccccc2)N1c1ccccc1` (configuration not stated), for which the growth inhibition is 5% in experiment [1] (setting [7]); 4% in experiment [1] (setting [8]); 52.2% in experiment [1] (at 50.0 µM); 1% in experiment [2] (setting [7]); 9% in experiment [2] (setting [8]); 14.8% in experiment [2] (at 50.0 µM). Further, the growth inhibition in experiment [3] (setting [7]) is 1%; in experiment [3] (setting [8]) it was 2%; in experiment [3] (at 50.0 µM), 75.5% (active); in experiment [4] (setting [7]), -3%; in experiment [4] (setting [8]), 1%; in experiment [4] (at 50.0 µM), 18.6%. Besides, the growth inhibition in experiment [5] (setting [7]) is -6%; in experiment [5] (setting [8]), 1%; in experiment [5] (at 50.0 µM), 30.1%; in experiment [6] (setting [7]), 0%; in experiment [6] (setting [8]), 1%; in experiment [6] (at 50.0 µM), 43.1%.
